In the library only some 0.85% were active in any assay of this set; here they are far more common.
BLM inh: Bloom syndrome helicase (human) inhibition; P54132; Potency, µM (titrated, usually from 56.1 µM), for the others: top-dose activity change, negative = inhibition, hits mostly inhibitors; 350,000 tested, 0.2% active; recombinant BLM DNA unwinding, fluorescence dequenching; AID 2528;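 further: plate controls were vehicle for no effect and no enzyme for full effect; nearly all actives have a fitted effect of over 35% in size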
APE1 inh: inhibitors of human APE1 endonuclease; P27695; recombinant APE1, TAMRA/BHQ-2 abasic DNA cleavage fluorescence; Potency, µM (doses to about 65.8 µM), inactives show top-dose activity change, negative = inhibition, actives largely listed as inhibitors; 350,000 tested, 0.35% active;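 further: plate controls were vehicle for no effect and reference inhibitor for full effect; nearly all actives have a fitted effect of over 55% in size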
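Readout is kinetic fluorescence (ex 525, em 598 nm) from cleavage of 50 nM TAMRA/BHQ-2 THF abasic duplex by 0.75 nM APE1, compound added 15 min beforehand at RT.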
PGK inhibitor: T. brucei PGK inhibition; P07378; PGK/GAPDH coupled, Kinase-Glo luminescence, 60 min; Potency, µM (top dose mostly 57.5 µM), inactives show top-dose activity change, negative = inhibition, actives largely listed as inhibitors; 380,000 tested, 0.043% active; further: nearly all actives have a fitted effect of over 60% in size
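Luminescent ATP detection (Kinase-Glo Plus) follows a 60-minute room-temperature incubation, with wells lacking PGK as controls. Buffer: 100 mM TEA (pH 7.6), 5 mM MgCl2, 0.01% Tween-20. Coupling enzyme GAPDH (100 nM final) supplies unstable 1,3-BPG in-well.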
RECQ1 helicase: blocks DNA unwinding by human RECQ1 | AID 2549 | RECQ1 DNA unwinding, red fluorescence kinetic read | Potency, µM (titrated, usually from 57.3 µM), for inactives: top-dose activity, negative = inhibition, actives largely listed as inhibitors | P46063 | 240,000 tested, 0.54% active;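 further: plate controls were vehicle for no effect and no enzyme for full effect; nearly all actives have a fitted effect of over 30% in size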
Target sequence (P46063 whole entry, looked up): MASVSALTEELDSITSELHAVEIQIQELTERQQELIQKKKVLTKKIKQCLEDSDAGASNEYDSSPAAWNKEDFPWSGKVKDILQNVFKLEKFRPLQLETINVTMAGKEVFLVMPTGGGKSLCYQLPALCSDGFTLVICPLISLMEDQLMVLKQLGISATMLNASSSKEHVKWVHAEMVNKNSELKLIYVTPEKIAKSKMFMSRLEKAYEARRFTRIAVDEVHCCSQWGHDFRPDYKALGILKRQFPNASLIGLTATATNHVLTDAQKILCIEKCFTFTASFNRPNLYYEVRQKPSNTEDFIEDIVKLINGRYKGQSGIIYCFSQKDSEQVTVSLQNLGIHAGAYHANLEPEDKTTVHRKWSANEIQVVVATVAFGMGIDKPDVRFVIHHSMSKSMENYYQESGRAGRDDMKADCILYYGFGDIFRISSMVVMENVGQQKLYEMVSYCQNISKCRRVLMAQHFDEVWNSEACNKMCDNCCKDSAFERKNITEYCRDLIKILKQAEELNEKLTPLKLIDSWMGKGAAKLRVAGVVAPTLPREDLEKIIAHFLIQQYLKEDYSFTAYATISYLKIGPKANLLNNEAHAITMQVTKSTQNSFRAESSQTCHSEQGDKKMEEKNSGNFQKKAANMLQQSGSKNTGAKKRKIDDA
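50 nM RECQ1T1 preincubated 15 min with compound in Tris pH 8.0 buffer with MgCl2, DTT, Tween-20 and 2.5 ug/ml poly(dI-dC); started with 200 nM TAMRA/BHQ-2 forked duplex and 2 mM ATP. Unwinding read as fluorescence (525/598 nm), two reads 2 h apart.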
TDP1 block: TDP1 (human) enzyme inhibition; Q9NUW8; recombinant TDP1, AlphaScreen DNA substrate cleavage; Potency, µM (top dose mostly 130 µM), for the others: at the highest dose activity change, negative = inhibition, most hits filed as inhibitors; 350,000 tested, 0.28% active; AID 485290; further: nearly all actives have a fitted effect of over 40% in size
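Compounds were preincubated with Tdp1 (1 nM final) for 15 min at room temperature before substrate (15 nM final) started a 5 min reaction; beads (10 ug/ml final) were then added for 10 min before AlphaScreen detection.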
GLS inhibitor: blocks human kidney-isoform glutaminase activity | Potency, µM (series often up to 45.5 µM), without a hit: top-dose activity change, negative = inhibition, hits mostly inhibitors | 410,000 tested, 0.21% active | GLS enzymatic activity, qHTS titration | O94925 | AID 624170
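hKGA in 45 mM KH2PO4 (pH 8.2), 0.02% Tween-20 with compound, then 1mM L-Glutamine (stock as added) plus glutamate oxidase/HRP/Amplex red coupling mix. Fluorescence read initially and after 30 min at RT; signal change reflects glutamate formation.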
Active calls of the source: *; i = inactive; ? = inconclusive; . = no result given; [ ] = remark or other dose. The call rests on the fitted dose curve; in most records, active means well fitted curve in the direction sought with a large enough effect; inconclusive means small, poorly fitted or top-dose-only effect, or another doubt; inactive means no such curve, though single readings can be large; an effect the other way counts as inactive or inconclusive. Unless noted, on the % scale 0 is the no-effect control and ±100 the full control effect; potency means the concentration at half of the fitted maximal effect.

SMILES | BLM inh | APE1 inh | PGK inhibitor | RECQ1 helicase | TDP1 block | GLS inhibitor
O=C(N[C@@H]1C/C=C\C[C@@H](CC(=O)N(CCO)Cc2ccccc2)C(=O)NCCOC1=O)OCC1c2ccccc2-c2ccccc21 | . | 24µM* | 4% | . | -2% | 12%
COCCCNC(=O)c1cc2cc(Br)ccc2oc1=O | 0% | -4% | i | i | 0% | -2%
O=c1c2nc(Br)n([C@@H]3O[C@@H]4CO[P@@](O)(=S)O[C@H]4[C@H]3O)c2nc2[nH]c(-c3ccccc3)cn12 | -6% | 13µM* | . | -1% | 22µM* | .
C#CCOCCOCCOCCNc1nc(N2CCN(C(=O)[C@H](Cc3ccc(O)cc3)n3cc(CCO)nn3)CC2)nc(N2CCN(C(=O)[C@H](Cc3ccc(O)cc3)n3cc(CCO)nn3)CC2)n1 | -16% | -9% | . | 32µM* | -11% | .
Cc1cccc(/C(N)=N/OC(=O)CCCc2ccccc2)c1 | -3% | 21% | 0% | . | 56µM* | 1%
COc1cccc(C2c3c(ncn(-c4ccc5c(c4)OCO5)c3=N)Oc3ccc4ccccc4c32)c1 (configuration not stated) | . | . | . | . | 5% | .
CC(C)CNc1nc(C#N)nc(Nc2ccccc2)n1 | -11% | 1% | . | -8% | 6% | .
O=C(Nc1cc(C(F)(F)F)ccc1Cl)C(O)Cc1ccccc1 (configuration not stated) | . | . | . | . | -6% | .
Cc1cc2[nH]c3c(=O)n(Cc4ccccc4F)ncc3c2s1 | . | . | . | . | 0% | .
COc1ccc(OC(=O)COc2ccc(C)cc2)cc1 | -4% | -1% | i | -3% | -6% | 8%
COc1cccc(C2c3c(ncn(-c4cccc(Cl)c4)c3=N)Oc3ccc4ccccc4c32)c1 (configuration not stated) | . | . | . | . | 7% | .
Nc1cc2nsnc2cc1Br | 4µM* | ? | -19% | ? | -6% | 8%
NC(=O)[C@H]1CC2(CC(c3cccc(NC(=O)[C@H]4CCC(=O)N4)c3)=NO2)CN1C(=O)c1ccccc1 (some centres not stated) | -7% | ? | -2% | i | 14µM* | ?
O=C(Nc1ccc(Br)cc1)c1cc([N+](=O)[O-])cc([N+](=O)[O-])c1 | -5% | -3% | 7% | . | . | -13%
Cc1ccc(NC(=O)NCc2cccn2C)cc1C | -4% | 8% | -1% | . | . | 7.1µM*
COc1cc(C2c3c([nH]c(=O)[nH]c3=O)Nc3ccc4ccccc4c32)cc(OC)c1OC (configuration not stated) | 25µM* | -7% | ? | i | . | ?
CC(C)C[C@H](NC(=O)[C@H](CCCCN)NC(=O)CNC(=O)[C@H](CC(C)C)NC(=O)[C@@H](NC(=O)[C@@H]1CSSC[C@H](N)C(=O)N[C@@H](CO)C(=O)N[C@@H](CC(N)=O)C(=O)N[C@@H](CC(C)C)C(=O)N[C@@H](CO)C(=O)N[C@@H]([C@@H](C)O)C(=O)N1)C(C)C)C(=O)N[C@@H](CO)C(=O)N[C@@H](CCC(N)=O)C(=O)N[C@@H](CCC(=O)O)C(=O)N[C@@H](CC(C)C)C(=O)N[C@@H](Cc1cnc[nH]1)C(=O)N[C@@H](CCCCN)C(=O)N[C@@H](CC(C)C)C(=O)N[C@@H](CCC(N)=O)C(=O)N[C@H](C(=O)N[C@@H](Cc1ccc(O)cc1)C(=O)N1CCC[C@H]1C(=O)N[C@@H](CCCNC(=N)N)C(=O)N[C@H](C(=O)N[C@@H](CC(N)=O)C(=O)N[C@H](C(=O)NCC(=O)N[C@@H](CO)C(=O)NCC(=O)N[C@H](C(=O)N1CCC[C@H]1C(N)=O)[C@@H](C)O)[C@@H](C)O)[C@@H](C)O)[C@@H](C)O | -1% | 13% | . | 13% | 13% | .
Nc1c(N=Nc2ccc(-c3ccc(N=Nc4cc(S(=O)(=O)O)c5ccccc5c4N)cc3)cc2)cc(S(=O)(=O)O)c2ccccc12 | 4µM* | 32µM* | . | 10µM* | 20% | ?
CCc1c(C(=O)Nc2ccccc2)c(C)[nH]c(=S)c1C#N | -1% | -1% | 0% | i | 7% | 11µM*
Cc1noc(C)c1-c1nc(Nc2ccncc2)c2ccccc2n1 | -6% | -8% | . | -6% | 28µM* | .
COc1ccccc1Nc1cc2ccccc2c(=O)[nH]1 | . | . | . | . | 2% | .
O=C(O)c1cc(-c2ccc(/C=N/N3C(=O)C4C5C=CC(CC5)C4C3=O)o2)ccc1Cl (configuration not stated) | -3% | -4% | i | i | . | 5%
C=CCn1c(N)c(C(=O)NCC2CCCO2)sc1=S (configuration not stated) | 2% | 14% | i | 9% | 0% | 8%
COc1ccc(-c2c(-c3ccc(OCC(=O)NN)cc3O)n[nH]c2C(F)(F)F)cc1 | 13µM* | -3% | i | 4% | 0% | 25%
Cc1ccc(N=Cc2cc(Cc3ccccc3Cl)cc([N+](=O)[O-])c2O)c(O)c1 | 16µM* | -10% | ? | ? | 11% | ?
SMILES | BLM inh | APE1 inh | PGK inhibitor | RECQ1 helicase | TDP1 block | GLS inhibitor
O=c1c2c([N+](=O)[O-])cc([N+](=O)[O-])cc2sn1-c1ccc(Br)cc1 | -2% | -3% | 1% | 0% | 10% | 11µM*
COc1cccc(C(=O)Nc2cc(NC(=O)c3cccs3)ccc2C)c1 | -8% | 25% | -5% | . | 6.3µM* | -3%
CCCCc1c(C(=O)O)cc(OC)cc1C(=O)O | 0% | 2% | -7% | -3% | 1% | 4%
COc1ccc(-c2cc3ccc(OCC(N)=O)cc3oc2=O)cc1OC | 4% | -13% | 1% | . | 0% | 13%
COC(=O)C1=NOC2(C=C(Br)C(OC)=C(Br)C2=O)C1 (configuration not stated) | 1%[12.4 µM] | ? | . | 10%[11.5 µM] | -5%[21 µM] | .
COc1ccnc2c1c(=O)n(Cc1ccc(Cl)cc1Cl)c(=O)n2C | -1% | 44% | -8% | . | 6% | 11µM*
CC(=O)NC1C(=O)N=C(SCC(=O)NCc2ccccc2)NC1=O (configuration not stated) | 6% | 9% | 6% | 0% | 25µM* | 47%
N#Cc1nc(Nc2cccc(C(F)(F)F)c2)nc(NC2CCCC2)n1 | . | . | . | . | 1% | .
O=C(COC(=O)c1ccccc1)Nc1ncc([N+](=O)[O-])s1 | . | 3.4µM* | ? | . | . | 169%
Cc1ccc(-c2nnc(-c3cccc4ccccc34)o2)cc1 | . | . | -4% | . | . | -2%
COc1ccc(C(=O)N(Cc2cccs2)Cc2cccs2)c(O)c1 | . | . | . | . | -8% | .
O=C(N/N=C/c1cc(Cl)cc([N+](=O)[O-])c1O)NC12CC3CC(CC(C3)C1)C2 | ? | -1% | 11µM* | 5% | 5% | 8.9µM*
O=C(NNC(=O)c1cc2cc(Br)ccc2oc1=O)c1ccc(O)cc1O | ? | ? | -27% | -8% | 25µM* | -7%
NC(=S)n1[nH]c(-c2ccc([N+](=O)[O-])cc2)c(N=Nc2cccc([N+](=O)[O-])c2)c1=O | 18µM* | ? | ? | -2% | ? | 5%
Cn1cc(CNC(=O)c2cnn3c2NC(=C2CC2)C=C3C(F)F)cn1 | . | 8% | . | . | . | .
COC(=O)C1C(O)CC[C@H]2CN3CCc4c([nH]c5ccccc45)C3C[C@H]12 (some centres not stated) | -1% | -5% | . | -3% | 13%[56.1 µM] | .
Cc1ccc(/C=C2/CNC/C(=C\c3ccc(C)cc3)C2=O)cc1 | -11% | 1% | . | -7% | 6% | .
Cc1ccc(-c2nn(-c3ccccc3)cc2/C=C2\SC(=S)N(CC(=O)O)C2=O)cc1 | -2% | ? | -2% | 0% | 2% | 56%
CC(=O)OCC1=C(C(=O)O)N2C(=O)C(NC(=O)CC(C)c3ccccc3)C2SC1 (configuration not stated) | . | -3% | -21% | . | -6% | -10%
COc1cc(/C=C2\SC(c3ccccc3)=NC2=O)cc(Cl)c1O | -12% | 18% | -24% | i | 5% | 8.9µM*
